Results taken from the supplement of paper PMC6555819.

Experiments:
Assay in all cases: PBM binding z-score (relative to random genomic background probes); higher = stronger binding; sequences stand for … in GC…GCGATTGACAGCGTAGAATGAAGG
[1] = test system: PPARg:RXRa DBDmut IVT, anti-RXR (DBD mutation: RXRa K156A/R161A, NR concentration 270 nM, RXRa partner concentration 90 nM)
In short: (§1)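 Scanned fluorescence from custom Agilent 4×180K protein-binding microarrays was regression-normalized. Binding z-scores use random background probes as reference. Ligand-free nuclear receptor dimers were incubated on the arrays for 1 h and detected with antibodies against each partner (one per run).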

[2] = test system: PPARg:RXRa IVT, anti-PPARg (NR concentration 270 nM, RXRa partner concentration 90 nM)
In short: as §1

[3] = test system: PPARg homodimer (NR concentration 180 nM)
In short: as §1

[4] = test system: PXR homodimer (NR concentration 270 nM)
In short: as §1

[5] = test system: RARa:RXR (NR concentration 270 nM, RXRa partner concentration 90 nM)
In short: as §1

[6] = test system: RARa homodimer (NR concentration 270 nM)
In short: as §1

[7] = test system: RARb:RXRa (NR concentration 270 nM, RXRa partner concentration 90 nM)
In short: as §1

[8] = test system: PXR:RXRa (NR concentration 270 nM, RXRa partner concentration 90 nM)
In short: as §1

Sequence	PBM binding z-score [1]	PBM binding z-score [2]	PBM binding z-score [3]	PBM binding z-score [4]	PBM binding z-score [5]	PBM binding z-score [6]	PBM binding z-score [7]	PBM binding z-score [8]
TCGAGTAGGTTACTGGGGCATTCAGGGATGAAGA	5.34	6.18	0.888	-0.522	0.925	-0.357	1.08	–
CCGAGTAAGTTACGAGGGGGCATTCAGTGCGAAT	0.778	0.899	0.949	4.68	2.13	0.219	1.09	–
CTATGTAGGTTAATGGGGTCATTCAGTTTGAAAG	7.34	7.83	3.7	13.3	6.66	1.57	3.3	–
CTATGTAGGTTAAGGGGGTAATTCAGTTTGAAAG	7.52	7.27	2.67	1.83	2.31	1.28	2.32	2.99
CTATGTAGGTTAAGGGGATCATTCAGTTTGAAAG	7.23	6.92	1.89	0.432	0.816	0.323	1.05	1.01
TCGAGTAGGTTACGGGGTCATTCAGGGATGAAGA	5.23	6.24	2.46	2.57	–	0.377	3.87	–
CTATGTAGGTTAAGGGGGTTATTCAGTTTGAAAG	6.94	7.29	2.61	5.03	–	1.62	2.24	3.46
CCGAGTAGGTTACGAGGGGGTATTCAGTGCGAAT	4.05	4.17	1.24	0.693	1.99	0.377	1.51	2.91
TCGAGTAGGTTACGGGGGAATTCAGGGATGAAGA	4.46	4.91	1.34	0.36	1.17	-0.238	1.62	1.33
CCGAGTAGGTTACGAGGGGGCATTCATTGCGAAT	4.44	4.49	1.17	0.535	2.77	0.224	1.94	4.23
CCGAGTAGGTTACGAGGGGGCATTAAGTGCGAAT	4.89	4.4	2.11	7.4	2.72	0.983	2.15	4.77
CTATGTAGGATAAGGGGGTCATTCAGTTTGAAAG	4.4	5.24	3.61	11.1	5.73	2.91	3.27	5.75
CTATGTAGGTTAAGGGGGTCAGTCAGTTTGAAAG	7.45	7.33	3.02	6.85	4.15	0.767	3.2	4.52
CCGAGTAGGTTACAAGGGGGCATTCAGTGCGAAT	4.32	4.29	1.99	5.19	3	0.759	2.17	4.6
CAATGTAGGTTAAGGGGGTCATTCAGTTTGAAAG	7.92	7.9	7.74	13.1	6.32	4.17	3.72	6.21
